Screen size: about 320,000 compounds; about 22,000 (6.9%) were called active. Another 27% or so got no clear call; they are omitted. This excerpt belongs to a sample that is enriched for actives. Values without a mark were called inactive. Calls follow the shape of the dose curve; as a rule, active = well fitted inhibition curve with a large enough effect; inconclusive = small, poorly fitted or top-dose-only effect, or another doubt; inactive = no such curve, though single readings can be large or run the other way.
test: Primary qHTS for delayed death inhibitors of the malarial parasite plastid, 96 hour incubation; conditions: P. falciparum luciferase reporter growth; series mostly up to 28.7 µM; activity change, negative = inhibition: at the top concentration
In short: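 Cell-based qHTS: luciferase-tagged P. falciparum in erythrocytes (2% hematocrit, 0.05% parasitemia final) incubated with compounds for 96 hours, 37 C, 5% CO2; luciferase detection reagent then added and luminescence measured.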
% is scaled to controls: 0 for no effect and ±100 for the full control effect; potency is read from the fitted curve at half-maximal effect.

In order of rising “activity change, negative = inhibition” value:
1. COc1ccc(-n2c(=S)[nH]c3sc4c(c3c2=O)CCc2ccccc2-4)cc1  -104%
2. O=C(CSc1nccc(=O)[nH]1)Nc1ccc(N2CCOCC2)c(Cl)c1  -26.5%
3. Cc1nc2sc3c(c2c(=O)n1NC(=O)CCl)CCCC3  -26.3%
4. COc1ccccc1Oc1nc(-c2cccnc2)nc2ccccc12  -24.1%
5. COc1ccc(S(=O)(=O)NC(C)C(=O)NCc2ccncc2)cc1Cl (stereo not drawn)  -22.5%
6. COC(=O)C1=C(c2ccc3ccccc3c2)C[C@@H]2CC[C@H]1N2C(=O)NCCO  -21.9%
7. S=C(Nc1ccc(Br)cc1)NC1CCN(Cc2ccccc2)CC1  -20.3%
8. O=C(Nc1ccccc1)N1CCC(C(=O)N2CCN(Cc3ccccc3)CC2)CC1  -19.7%
9. CCCOc1ccc(Cc2c(O)nc(N)[nH]c2=O)cc1C  -17.1%
10. CCn1c(SCC(=O)NNC(=O)c2ccc(OC)cc2)nnc1C(C)C  -16.7%
11. CCCCC(=O)Nc1ccc(C(=O)Nc2cc(C(F)(F)F)ccc2Cl)cc1  -15.4%
12. COc1ccc(C(=O)Nc2c(N)nc(SCC(=O)Nc3ccc(C(C)=O)cc3)[nH]c2=O)cc1  -14.7%
13. O=C(COC(=O)c1ccccc1C(=O)N1CCN(c2ccccc2)CC1)NCc1ccccc1  -13.9%
14. CNC(=O)N1c2ccccc2C=Cc2ccccc21  -13.3%
15. CC1CN(C(=O)COC(=O)c2cccc(NS(=O)(=O)c3ccccc3)c2)CC(C)O1 (stereo not drawn)  -10.8%
16. Cc1ccc(-n2ccc(=O)c(C(=O)O)n2)cc1  -10.7%
17. Cc1ccc(C)c(-n2c(SCC(=O)O)nc3sc4c(c3c2=O)CCCC4)c1  -7.37%
18. C/C=C/C(=O)OCc1csc(CC(=O)Nc2ccccc2C)n1  -7.19%
19. Cc1ccccc1Nc1nc(-c2cccnc2)cs1  -7.11%
20. COc1ccc(CN(Cc2ccc(OC)cc2)C(=O)c2cccs2)cc1  -6.73%
21. Cc1cc(C(=O)NC2CC(C)(C)Cc3c2cnn3-c2ccccc2)n[nH]1 (stereo not drawn)  -4.15%
22. Cc1ccc(C(=O)Oc2ccc(C(=S)N3CCOCC3)cc2)cc1  -3.89%
23. COc1ccccc1OCc1nnc(SCC(N)=O)n1-c1ccccc1  -2.43%
24. COc1ccccc1-n1c(SCC(=O)O)nc2sc3c(c2c1=O)CCC3  -1.23%
25. CCOC(=O)c1nnn2c3ccccc3c(=O)n(C)c12  0%
26. CNC(=O)c1sc(Nc2ccc(OCc3ccccc3)cc2)nc1C  1.4%
27. COC(=O)c1sccc1NC(=S)Nc1ccc(C)cc1  2.1%
28. CC1CCC(CN2CCN=C2N(C)C)CC1 (stereo not drawn)  3.19%
29. Cc1cc2c(cc1S(=O)(=O)CCC(=O)NCc1ccccc1)OCC(=O)N2  3.56%
30. O=C1CCCN1CCCNC(=S)Nc1ccc(F)c(Cl)c1  4.63%
31. O=C(Nc1ccc(-c2cscn2)cc1)C1CCCN(Cc2ccc(CO)o2)C1 (stereo not drawn)  6.28%
32. COc1cc(N2C(=O)CSC2=S)cc(OC)c1OC  8.02%
33. CCOc1ccc(-n2c(SCC(=O)NC3CCS(=O)(=O)C3)nnc2-c2cccnc2)cc1 (stereo not drawn)  10.7%
34. COc1ccc(N(C)S(=O)(=O)c2ccc3c(c2)CC(C)N3C(=O)C2CC2)c(OC)c1 (stereo not drawn)  11.3%
35. COc1ccc(Cc2nc(-c3ccccn3)no2)cc1OC  14.9%
36. COc1ccc(Sc2nc(-c3ccccc3)ncc2OC)cc1  15.8%
37. O=C(NCCc1ccc(C(F)(F)F)cc1)c1ccc2c(c1)OCO2  17.6%
38. COc1ccccc1NC(=O)CSc1nc2sc(C)c(C)c2c(=O)n1Cc1ccco1  19.6%
39. COC(=O)c1ccc(CNC(=O)C2CCC(=O)N(Cc3cccc(F)c3)C2)cc1 (stereo not drawn)  26%
40. O=C(Nc1ccc(O)cc1)c1ccccc1O  28.8%
41. COc1ccccc1NC(=O)CSc1nnc(Cc2cccn2C)n1-c1ccc(F)cc1  29.7%
42. CCOc1ccc(NC(=O)CSc2nncn2C)cc1  30.9%
43. O=C(COc1ccccc1[N+](=O)[O-])N/N=C/c1ccc[nH]1  31.6%
44. CCc1ccc(-c2nn(-c3ccccc3)cc2CSC(=N)N)cc1  33.9%
45. COC(=O)C1=C(c2ccc(C(C)=O)cc2)C[C@@H]2CC[C@H]1N2C(=O)NCCNC(C)=O  36%
46. C=Cc1ccc(C(=O)N2CCCC(CCC(=O)N3CCN(c4ccccn4)CC3)C2)cc1 (stereo not drawn)  37.2%
47. O=C(NNC(=O)c1cnccc1C(F)(F)F)c1ccc(Cl)cc1  41.6%
48. COc1ccccc1CNC(=O)CN1CCC(n2cnc3cc(F)ccc32)CC1  45.9%
49. Cc1n[nH]c(=O)c2c(NC(=O)CSc3ccccc3F)oc(C)c12  49.4%
50. Cc1cc(C(=O)NNC(=O)c2ccccc2O)c(C)o1  57.1%
51. CCCn1c(N)c(C(=O)CSc2nc3ccccc3c(=O)n2-c2ccc(OC)cc2)c(=O)[nH]c1=O  76.7%
52. O=C(NCCc1ccccc1)Oc1ccc(Cl)cc1  83.8%
53. N#Cc1ccc(Oc2cc(C(F)(F)F)nc(-c3ccccn3)n2)cc1  115%

In the case of `S=C(NNC(=S)NC1CC2C=CC1C2)NC1CC2C=CC1C2` (stereo not drawn), the Potency is reported as 9.28 µM (active).
In the case of `CSC1=NC2(C)CCCCC2C12C=CC(=O)C=C2` (stereo not drawn), the Potency is reported as 13.1 µM (active).
With `COc1ccccc1NC(=O)CSc1nnc(Cn2nnc(-c3ccccc3)n2)n1-c1ccccc1` the Potency was 7.38 µM (active).
In the case of `CCCSc1nc2sc3c(c2c(=O)n1-c1ccc(OC)cc1)CCN(C)C3`, the Potency is reported as 4.65 µM (active).
In the case of `COc1ccccc1NC(=O)CSc1nc2sc3c(c2c(=O)n1-c1ccccc1)CCN(C)C3`, the Potency is reported as 1.65 µM (active).
For `CCOc1ccc(-n2c(SCC(=O)OC)nc3sc4c(c3c2=O)CCN(C)C4)cc1`, the Potency was 0.828 µM (active).
In the case of `CCSc1nc2sc3c(c2c(=O)n1-c1ccc(C)cc1)CCN(C)C3`, the Potency is reported as 0.928 µM (active).
With `Cc1ccc(Oc2nc(-c3ccccn3)nc3ccccc23)cc1` the Potency was 5.86 µM (active).
With `COc1cnc(-c2ccccn2)nc1Oc1ccc(C(C)(C)C)cc1` the Potency was 0.329 µM (active).
In the case of `CCOC(=O)c1nnn2c1nc(N1CCN(c3ccccc3)CC1)c1ccccc12`, the Potency is reported as 2.62 µM (active).
For `O=C(CCCN1C(=O)CCC1=O)Nc1ccc(Cl)c(C(F)(F)F)c1`, the Potency was 2.08 µM (active).
In the case of `COC(=O)C1=C(c2cccc(OCc3ccccc3)c2)C[C@@H]2CC[C@H]1N2C(=O)NNCc1ccccc1`, the Potency is reported as 10.4 µM (active).
With `COC(=O)C1=C(c2ccc(F)cc2OCc2ccccc2)C[C@@H]2CC[C@H]1N2C(=O)NCc1ccc2[nH]ccc2c1` the Potency was 5.86 µM (active).
For `CC(=O)NC(=O)c1ccccc1O`, the Potency was 5.36 µM (active).
For `CCn1c(SCc2ccc(C)cc2)nnc1-c1nn(-c2ccccc2)ccc1=O`, the Potency was 7.38 µM (active).

Source: PubChem BioAssay AID504834 (National Center for Advancing Translational Sciences (NCATS), 2011)
